Screens deposited in PubChem by Center for Chemical Genomics, University of Michigan.
Only a selection was taken, and hits are over-represented in it overall.
Dicer inh = human Dicer pre-microRNA cleavage inhibition; z-score at 25 µM; Q9UPY3; cat-ELCCA pre-miR-21 Dicer processing, chemiluminescence; hits give high values; 47,000 compounds, 6% hits; in the data active = z-score above about 3, passing the limit was not always enough;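 note: higher signal means more uncleaved substrate so more Dicer inhibition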
Target sequence (Q9UPY3 whole entry, looked up): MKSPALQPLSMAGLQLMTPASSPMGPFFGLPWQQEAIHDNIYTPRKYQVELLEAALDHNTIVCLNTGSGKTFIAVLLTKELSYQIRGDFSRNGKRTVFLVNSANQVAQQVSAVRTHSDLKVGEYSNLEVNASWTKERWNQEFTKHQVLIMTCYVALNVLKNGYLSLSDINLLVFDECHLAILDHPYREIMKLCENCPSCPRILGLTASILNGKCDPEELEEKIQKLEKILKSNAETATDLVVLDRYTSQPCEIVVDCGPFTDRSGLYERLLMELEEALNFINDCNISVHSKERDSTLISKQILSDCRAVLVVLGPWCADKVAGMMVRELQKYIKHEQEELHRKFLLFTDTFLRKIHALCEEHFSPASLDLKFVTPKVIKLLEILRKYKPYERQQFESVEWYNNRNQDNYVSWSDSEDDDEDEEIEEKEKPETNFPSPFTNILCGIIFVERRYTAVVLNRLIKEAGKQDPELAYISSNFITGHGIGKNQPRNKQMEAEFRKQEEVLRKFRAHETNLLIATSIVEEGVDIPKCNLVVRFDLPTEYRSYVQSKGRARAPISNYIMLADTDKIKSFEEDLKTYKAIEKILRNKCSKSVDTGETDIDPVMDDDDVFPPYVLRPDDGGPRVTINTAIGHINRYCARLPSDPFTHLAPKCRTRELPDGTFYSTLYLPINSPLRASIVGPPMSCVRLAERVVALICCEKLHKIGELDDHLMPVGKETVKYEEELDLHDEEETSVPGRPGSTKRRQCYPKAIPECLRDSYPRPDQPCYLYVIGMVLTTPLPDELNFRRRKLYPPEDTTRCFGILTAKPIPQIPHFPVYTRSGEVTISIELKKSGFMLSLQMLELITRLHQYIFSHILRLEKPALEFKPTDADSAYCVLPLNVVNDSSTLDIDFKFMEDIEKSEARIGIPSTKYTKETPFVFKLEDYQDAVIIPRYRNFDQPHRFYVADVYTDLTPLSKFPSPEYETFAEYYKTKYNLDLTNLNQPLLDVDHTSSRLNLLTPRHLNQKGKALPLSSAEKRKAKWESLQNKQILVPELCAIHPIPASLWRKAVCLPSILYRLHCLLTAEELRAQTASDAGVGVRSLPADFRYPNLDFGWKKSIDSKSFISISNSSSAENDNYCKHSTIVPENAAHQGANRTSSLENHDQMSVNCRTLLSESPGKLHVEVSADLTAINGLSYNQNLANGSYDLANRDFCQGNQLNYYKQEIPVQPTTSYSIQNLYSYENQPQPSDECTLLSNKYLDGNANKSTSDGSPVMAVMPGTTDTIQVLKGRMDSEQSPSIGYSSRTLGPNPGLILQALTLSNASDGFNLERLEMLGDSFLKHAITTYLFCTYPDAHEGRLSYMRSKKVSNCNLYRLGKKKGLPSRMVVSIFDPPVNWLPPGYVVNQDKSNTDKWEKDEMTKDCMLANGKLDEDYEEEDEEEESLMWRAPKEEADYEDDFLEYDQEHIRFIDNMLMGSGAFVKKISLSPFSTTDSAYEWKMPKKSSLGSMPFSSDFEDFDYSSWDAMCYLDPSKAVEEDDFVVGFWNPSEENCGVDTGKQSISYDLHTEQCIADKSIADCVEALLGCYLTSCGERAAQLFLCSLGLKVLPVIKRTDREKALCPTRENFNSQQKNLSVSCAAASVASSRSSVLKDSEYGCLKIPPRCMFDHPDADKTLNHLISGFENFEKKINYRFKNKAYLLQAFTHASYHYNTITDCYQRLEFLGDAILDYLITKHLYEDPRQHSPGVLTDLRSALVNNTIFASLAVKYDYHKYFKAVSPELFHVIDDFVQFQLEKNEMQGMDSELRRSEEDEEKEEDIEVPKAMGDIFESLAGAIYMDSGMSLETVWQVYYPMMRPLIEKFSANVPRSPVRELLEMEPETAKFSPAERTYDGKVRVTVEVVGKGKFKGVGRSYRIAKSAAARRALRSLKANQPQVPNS
Numbers stand for hits; - = inactive.

SMILES	Dicer inh
COc1ccc(/C=C/c2nn3c(COc4ccccc4)nnc3s2)cc1	-
CCCCOC(C)n1cc(Cl)c(=O)[nH]c1=O (stereo not given)	-
CCc1ccc2oc(-c3cc(N)ccc3Cl)nc2c1	4.5
O=C(O)CNC(=O)CCCCC(=O)NCC(=O)O	-
CC(C)Nc1nc(NC(C)C)nc(N(C)C#N)n1	7
Cc1nc2ccccn2c1-c1csc(Nc2ccc(S(N)(=O)=O)cc2)n1	4.3
Cc1ccc(/C(O)=C2/C(=O)C(=O)N(CCN(C)C)C23C(=O)N(C)c2ccccc23)cc1 (stereo not given)	-
CCOC(=O)/C(C#N)=C(\N=C(\N)c1cccc(C)c1)Nc1ccc(Cl)cc1	-
COc1ccc(S(=O)(=O)Nc2ccc3oc4c(c3c2)CCCC4)cc1	-
CN1C(=O)C2(/C(=C(/O)c3ccccc3)C(=O)C(=O)N2CCN2CCOCC2)c2ccccc21 (stereo not given)	5.4
CCOC(=O)N1CCC(N2CCN(S(=O)(=O)c3ccc(OC)cc3)CC2)CC1	-
CCN(CC)C(=O)Nc1ccc(OC)cc1	-
Cc1ccc(C(=O)O)c2c1N[C@H](c1ccccc1Cl)C1CC=CC21 (stereo not given in full)	-
Cc1ccc(-c2coc3cc4oc(=O)c5ccccc5c4cc23)cc1	-
O=C1C2ON(c3ccccc3)C(c3ccccc3O)C2C(=O)N1c1ccc(Br)cc1 (stereo not given)	3.4
COc1ccccc1Nc1nc(N)nc(CN2CCCCC2)n1	5.3
CCOC(=O)c1nnn(-c2nonc2N)c1-c1cccc2ccccc12	4
CCOC(=O)c1nc2sc3c(c2c(=O)[nH]1)CCCC3	-
C=C(C)c1cccc(C(C)(C)NC(=O)NCc2ccc(Cl)cc2)c1	-
O=C1CCC(=O)N1CNc1ccc(Cl)cc1	4
C[C@H]1c2cccc(O)c2C(O)=C2C(=O)[C@]3(O)C(O)=C(C(N)=O)C(=O)[C@@H](N(C)C)[C@@H]3[C@@H](O)[C@@H]21	-
N=C1C(c2nc3ccccc3s2)=C(O)CN1C1CCCCC1	3.09
CSc1n[nH]c(-c2cc(C(F)(F)F)cc(C(F)(F)F)c2)n1	-
CCCCCCCSc1nnc2[nH]c(=O)cc(N)n12	-
CCCCCSc1nnc(N)s1	4.6
SMILES	Dicer inh
COc1ccc(OC(=O)N2CCOCC2)cc1	5
O=C(OCC1CC1)c1cnc(Sc2cc(C(F)(F)F)cc(C(F)(F)F)c2)nc1C(F)(F)F	-
CC1=C(C(=O)OC(C)C)C(c2cc3c(cc2Cl)OCO3)C2=C(CC(c3ccccc3)CC2=O)N1 (stereo not given)	-
Cc1ccc(N2C(=O)C3CC=CCC3C2=O)cc1Cl (stereo not given)	-
Cc1cc(OC(=O)c2sc3ccccc3c2Cl)c2cc(F)ccc2n1	-
O=C(NC1CCCC1)NS(=O)(=O)c1ccccc1Cl	3.22
CCOC(=O)c1c(NC(=O)CSc2nnc3c4ccccc4n(CC)c3n2)sc2c1CCC2	-
Cc1ccc(CN(C)CCc2ccccn2)cc1	-
COc1c(Br)cc([N+](=O)[O-])c(OC)c1C(=O)NC(=O)Nc1c(Cl)cc([N+](=O)[O-])cc1Cl	-
COc1cc(C2c3c(oc4ccccc4c3=O)C(=O)N2c2ccccn2)ccc1OCCC(C)C (stereo not given)	3.45
CC(=O)c1cc(Cl)cc(Cl)c1OC(=O)c1ccc([N+](=O)[O-])cc1	-
CC(=O)[C@@]1(O)C(C)CC2C3CC[C@H]4CC(O)CCC4(C)C3[C@H](O)CC21C (stereo not given in full)	-
Cc1ccc(C(C)C)c(OCCN2C(=O)C(=O)c3cc(C)ccc32)c1	-
CCOC(=O)/C(C#N)=C/c1ccc(N(C)C)cc1Cl	-
Nc1cc(=O)[nH]c(=O)n1-c1ccccc1	-
CCC(=O)N1N=C(c2cccs2)CC1c1cn(-c2ccccc2)nc1-c1cccs1 (stereo not given)	-
O=c1c2cc(-c3ccccc3)sc2[nH]c(=S)n1-c1ccccc1	4.1
O=c1c2ccccc2nc(/C=C/c2ccc(O)cc2)n1Cc1ccccc1	-
CS(=O)(=O)c1scc(-c2ccccc2)c1C#N	-
CCOc1cc(-c2cc(=O)c3ccccc3o2)ccc1O	-
O=C1Nc2ccccc2/C1=C/c1c[nH]c2ccc([N+](=O)[O-])cc12	-
CC1SC(c2cccnc2)N(c2ccc(Cl)cc2)C1=O (stereo not given)	-
CCOC(=O)CCCn1c(NCc2ccccc2)nc2c1c(=O)n(C)c(=O)n2C	-
O=c1c(Cc2ccccc2)c(O)c2ccccc2n1Cc1ccccc1	-
Nc1ccc(-c2nc3cc(N)ccc3o2)cc1	-
SMILES	Dicer inh
CCSCCOC(=O)C1=C(C)NC2=C(C(=O)CC(C)(C)C2)C1c1coc2ccc(C)cc2c1=O (stereo not given)	-
CC(C)(C)NC(=S)N/N=C/c1ccccc1SC(C)(C)C	-
COc1cc(OC)cc(-c2nc3n(n2)C(c2ccccc2)C2=C(CCCC2=O)N3)c1 (stereo not given)	-
OC(CN1CCN(c2nc3ccc(Cl)cc3s2)CC1)CN1CCCN(c2ncc(C(F)(F)F)cc2Cl)CC1 (stereo not given)	-
O=C1C2C3c4ccccc4C(c4ccccc43)C2C(=O)N1c1ccc(Cl)c(Cl)c1 (stereo not given)	-
Cc1nn(C)c(C)c1CN(C)C(=O)c1cc2nc(-c3ccc(Cl)cc3)cc(C(F)(F)F)n2n1	-
Cc1c(CN2CCc3ccccc3C2)sc2ccccc12	4.82
CCOC(=O)c1sc(N2C(=O)c3oc4ccccc4c(=O)c3C2c2ccc(Cl)cc2)nc1C (stereo not given)	-
Cc1sc2ncnc(SCC(=O)NCc3ccco3)c2c1C	-
Nc1ncc(OCc2ccccc2)c(=O)[nH]1	-
CCOC(=O)C1=C(C)NC2=C(C(=O)CC(C)(C)C2)C1c1cccc(Oc2ccccc2)c1 (stereo not given)	-
Cc1ccc(-c2csc3ncnc(NCc4ccco4)c23)cc1	-
CCn1c[n+](CC(O)COc2ccc(OC)cc2)c2cc(C)c(C)cc21 (stereo not given)	-
Brc1ccc2c(c1)C1CC(c3ccccc3)=NN1C(c1cccnc1)O2 (stereo not given)	-
COc1ccc(/C(O)=C2\C(=O)C(=O)N(CCCN(C)C)C2c2ccc(N(C)C)cc2)cc1 (stereo not given)	-
COc1ccc(/C(O)=C2\C(=O)C(=O)N(CCN3CCOCC3)C2c2ccc(F)cc2)cc1 (stereo not given)	3.2
O=C(c1ccncc1)N(c1cc2sc(=O)oc2c2ccccc12)S(=O)(=O)c1cccs1	-
Nc1nnc(SCC(=O)N2CCc3ccccc3C2)s1	-
COc1ccc2ccccc2c1Br	-
CN1CCc2c(sc3c2C(=O)NC(c2ccc(-c4ccccc4F)o2)N3)C1 (stereo not given)	-
N#C/C(=C1C=C(Br)/C(=N/O)C=C/1Cl)c1ccccc1	-
Cc1nc(-c2ccc(Cl)cc2)cs1	-
CCOC(=O)c1nnn(-c2nonc2N)c1-c1ccccc1Cl	-
N#CCSc1nnc2c(n1)[nH]c1ccccc12	-
Cc1[nH]c2[nH]n(-c3ccccc3)c(=O)c2c(=O)c1Cc1ccc(Cl)cc1	-
SMILES	Dicer inh
CCOC(=O)/C(C#N)=C/c1ccccc1	-
O=C(/C(=N\N=C\c1ccc(Cl)cc1)c1ccccc1)c1ccccc1	-
Cn1nnc(-c2cc(Cl)cc(Cl)c2)n1	-
CC1CCC2C(=O)N(c3ccc(C(=O)OC(C)C(=O)c4ccccc4)cc3)C(=O)C2C1 (stereo not given)	3.1
Cc1cccc(Cl)c1NC(=S)N1CC(C)OC(C)C1 (stereo not given)	-
COc1ccc(OC)c(C2C(C#N)=C(N)Oc3n[nH]c(C)c32)c1 (stereo not given)	-
Cc1ccc2c(c1)c1c(n2CC(O)CNCc2ccco2)CCCC1 (stereo not given)	5
Cc1oc2ccc(NS(=O)(=O)c3ccc(Cl)cc3)cc2c1C(=O)O	-
